TSG101-PTAP inh: blocks PTAP/TSG101 interaction to inhibit HIV-1 budding | 340,000 tested, under 10 active | Fluorescence polarization, FITC-PTAP peptide / Tsg101 binding | Potency, µM (highest dose often 115 µM), inactives show top-dose activity change, negative = inhibition, most hits filed as inhibitors | AID 493005; active means well fitted inhibition curve with a large enough effect in the main read-out, with a control signal flat, not every such curve was filed as active; inconclusive means small, poorly fitted or top-dose-only effect, or effect the other way, or a change in a side signal; inactive means no such curve, though single readings can be large or run the other way; further: % of control where 0% means no effect
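Compounds were pin-transferred onto Tsg101 binding domain (10 uM final) in HEPES pH 7.5 buffer, then FITC-PTAP peptide was added at 50 nM final. After 20 min at RT, polarization reported peptide displacement across a qHTS concentration series.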
USP1-UAF1 inh: blocks the human USP1/UAF1 deubiquitinase complex; O94782; recombinant USP1/UAF1, Ub-Rhodamine cleavage fluorescence; Potency, µM (series often up to 57.1 µM), inactives show top-dose activity change, negative = inhibition, hits mostly inhibitors; hit rate 0.23% among 390,000; further: on the % scale 0 is the no-effect control and ±100 the full control effect; nearly all actives have a fitted effect of over 60% in size
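USP1/UAF1 complex (1 nM) preincubated 15 min at room temperature with compound, then Ub-Rho substrate (150 nM final) added. Kinetic fluorescence at 480/540 nm over 6 reads at 60 s intervals; 50 mM HEPES pH 7.8, 0.5 mM EDTA, 0.1 mg/ml BSA, 1 mM TCEP, 0.01% Tween-20.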
GCN5L2 inh: GCN5L2 (KAT2A) acetyltransferase inhibition. Q92830. GCN5L2 HAT assay, ThioGlo1 CoA-SH fluorescence. Potency, µM (series often up to 58.9 µM), without a hit: top-dose activity change, negative = inhibition, most hits filed as inhibitors. hit rate 0.21% among 390,000. AID 504327; further: on the % scale 0 is the no-effect control and ±100 the full control effect
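Enzyme at 20nM final was mixed with library compounds for 15 min at room temperature. Peptide H3(1-25) at 75uM, acetyl-CoA at 70uM and ThioGlo1 at 50uM were then added. Plates were read immediately and after 20 min (Ex340nm/Em540nm).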
PLK1 PBD block: PLK1 (human) polo-box domain binding inhibition; hit rate 2.8% among 360,000; P53350; Plk1 PBD binding of FITC phosphopeptide, fluorescence polarization; Potency, µM, for inactives: max response, negative = inhibition, hits mostly inhibitors; further: series mostly up to about 57 µM; on the % scale 0 is the no-effect control and ±100 the full control effect; nearly all actives have a fitted effect of over 65% in size
VDR inhibitor: inhibitors of human vitamin D receptor; hit rate 0.93% among 400,000; VDR-SRC2-3 peptide fluorescence polarization, 2 h; Potency, µM, for the others: max response, negative = inhibition, hits mostly inhibitors; P11473; further: on the % scale 0 is the no-effect control and ±100 the full control effect
Target sequence (P11473 whole entry, looked up): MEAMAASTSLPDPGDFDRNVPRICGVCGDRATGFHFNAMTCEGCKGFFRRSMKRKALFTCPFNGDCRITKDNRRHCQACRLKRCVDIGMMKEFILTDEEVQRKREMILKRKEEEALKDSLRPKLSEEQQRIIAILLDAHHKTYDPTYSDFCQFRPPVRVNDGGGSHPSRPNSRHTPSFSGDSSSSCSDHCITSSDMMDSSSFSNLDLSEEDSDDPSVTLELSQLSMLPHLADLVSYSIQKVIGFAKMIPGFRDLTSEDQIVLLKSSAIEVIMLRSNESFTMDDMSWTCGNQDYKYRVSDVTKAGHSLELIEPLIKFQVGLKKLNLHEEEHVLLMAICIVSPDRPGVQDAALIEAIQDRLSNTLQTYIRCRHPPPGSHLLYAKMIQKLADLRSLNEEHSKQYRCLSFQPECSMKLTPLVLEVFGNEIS
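Inhibition of the VDR/SRC2-3 peptide interaction is quantified by fluorescence polarization. Compounds (23 nl, pintool) incubate with the reagents for 2 hours at ambient room temperature.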
An asterisk follows results filed as active; ? = inconclusive; . = no result given; ! = not active in a repeat; [ ] = dose if it differs, or a comment. Sampled rows, rich in hits. Any-hit rate of the full collection: about 3%. Unless noted, the call rests on the fitted dose curve; in most records, active means well fitted curve in the direction sought with a large enough effect; inconclusive means small, poorly fitted or top-dose-only effect, or another doubt; inactive means no such curve, though single readings can be large; an effect the other way counts as inactive or inconclusive. Potency means the concentration at half of the fitted maximal effect.

SMILES	TSG101-PTAP inh	USP1-UAF1 inh	GCN5L2 inh	PLK1 PBD block	VDR inhibitor
OCCNc1cnc2ccccc2n1	-1%	-12%	-1%	12µM*	?
O=[N+]([O-])c1cc(C(F)(F)F)cc([N+](=O)[O-])c1NN=C1CCCCC1	?	-9%	0%	?	50µM*
COc1cc2oc(=O)c3c4c(cc5ccc(c1CCN(C)C)c2c53)OCO4	.	.	.	.	40µM*
CCCSc1nc(N)c2c3c(sc2n1)CN(C)CC3	-4%	-21%	0%	?	9%
S=C(NCCc1ccc(Cl)cc1)NCc1ccco1	-3%	-19%	-10%	-20%	-5%
CC(C)OC(=O)c1c(NS(=O)(=O)c2ccccc2)sc2c1CCCC2	1%	-10%	-7%	2.7µM*	?
CC1=NN(CCC#N)C(=O)/C1=C/c1ccc(N(C)C)cc1	4%	-25%	2%	-1%	-4%
COc1cccc(/C=C/C(=O)OCC(=O)NC2CC2)c1OC	-2%	-11%	1%	1%	2%
CCOc1ccc(NC(=O)C2CCN(c3nnc(-n4c(C)ccc4C)s3)CC2)cc1	.	33%	3%	.	3%
Cc1ccc(-c2c(C)sc(NC(=O)C3C4CCC(O4)C3C(=O)O)c2C(=O)OC(C)C)cc1 (stereo unspecified)	-3%	-11%	6%	?	-13%
CCCCn1nc2cc(C(=O)NC3CCc4ccccc43)ccc2c1OCC (stereo unspecified)	-2%	?	?	-1%	-15%
CCc1c(C)nc2nncn2c1Nc1ccc(C)c(F)c1	.	1%	-9%	.	-10%
Cc1ccc(CCNC(=O)C2CCN(S(=O)(=O)c3ccc4c(c3)CCC(=O)N4)CC2)cc1	-3%	-28%	2%	-4%	-18%
CCN1C(=O)/C(=C\c2ccc(-c3cccc(C(=O)OC)c3)o2)SC1=Nc1ccc(C(=O)O)cc1	.	.	-6%	.	.
CCOC(=O)C1=C(C)N=c2sc(=Cc3cc(Cl)c(OCC(=O)O)c(OC)c3)c(=O)n2C1c1ccccc1Cl (stereo unspecified)	.	.	.	27µM*	.
c1cn(-c2ncnc3ccc(-c4ccoc4)cc23)cn1	.	.	-13%	.	32µM*
Cc1onc(-c2ccccc2)c1C(=O)OCCOc1ccccc1F	2%	-19%	-11%	27µM*	?
Cc1cc(Cl)n2c(nc3cc(F)c(F)cc32)c1C#N	-2%	-18%	-8%	?	16µM*
Cc1ccc(C(=O)OCC(=O)NCc2cccc(Cl)c2)cc1S(=O)(=O)N1CCCCC1	0%	-11%	-13%	-8%	-7%
O=C(N/C=C\c1ccccc1)NCc1ccc(Cl)cc1Cl	-9%	-20%	-19%	21µM*	-4%
O=C(NCCc1ccccn1)C(F)(F)C(F)(F)C(F)(F)C(F)(F)C(F)(F)C(F)F	-3%	-26%	-1%	27µM*	?
Cc1ccc(/C=N/n2c(C)nnc2C)o1	-3%	-22%	-1%	21µM*	?
Cc1noc(C)c1-c1ccc2ncnc(NC3CCNCC3)c2c1	.	.	?	.	45µM*
COc1ccc(CNC(=O)c2cccc(NC3=NC4CS(=O)(=O)CC4S3)c2)cc1 (stereo unspecified)	-3%	0%	0%	3%	-1%
O=S1c2ccccc2Nc2ccccc21	-1%	-30%	-9%	-1%	?
SMILES	TSG101-PTAP inh	USP1-UAF1 inh	GCN5L2 inh	PLK1 PBD block	VDR inhibitor
CC1(OC(=O)c2ccc(Cl)nc2)C(=O)C=C2C=C(c3ccc(C#N)cc3)OC=C2C1=O (stereo unspecified)	.	.	.	.	89µM*!
Cc1cc(C)c(S(=O)(=O)Nc2nnc(C)s2)c(C)c1	-5%	-5%	-2%	3.4µM*	?
CCOc1ccc(NC(=O)CC2C(=O)N(CC)C(=S)N2CCN2CCOCC2)cc1 (stereo unspecified)	-1%	-6%	0%	27µM*	-24%
O=c1c2c3c(sc2nnn1Cc1ccc(Br)cc1)CCCC3	.	-7%	0%	.	-5%
O=c1c2c([N+](=O)[O-])cc([N+](=O)[O-])cc2sn1-c1ccc(Br)cc1	-5%	5%	7.1µM*	2.7µM*	25µM*
Cc1ccccc1OCc1nc2ccccc2[nH]1	-2%	-24%	0%	27µM*	-10%
COc1cccc(C2C3=C(N=c4s/c(=C\c5ccc(OCC(=O)O)cc5)c(=O)n42)c2ccccc2CC3)c1 (stereo unspecified)	-4%	-20%	?	?	-11%
Cc1cc(=O)oc2cc(O)cc(OCc3ccccc3)c12	-1%	-23%	.	5%	3%
CCCC(=O)Nc1nc2ccc(OC)cc2s1	-6%	-14%	-5%	5%	-6%
COc1ccc(CNC(=O)c2sc3nc4c(c(C(F)(F)F)c3c2N)CCC4)cc1OC	-4%	-8%	-22%	?	40µM*
COc1ccc(Cc2c(-c3ccc(C#N)cc3)nc3c(Cl)cc(C(F)(F)F)cn23)c(C)c1	.	.	.	-14%	.
O=C(/C=C/c1ccccc1)c1ccc(O)cc1O	.	.	-15%	.	25µM*
CCN1C(=O)[C@H]2[C@H]3CN=C(SCC(=O)c4ccccc4)N3[C@@](C)(C(=O)OC)[C@H]2C1=O	-4%	-16%	-7%	?	45µM*
O=C(c1c(F)c(F)c(F)c(F)c1F)N1CCN(c2cccc(C(F)(F)F)c2)CC1	-2%	-17%	-3%	6µM*	?
COc1ccccc1Nc1n[nH]c(=S)s1	-1%	-17%	6.3µM*	21µM*	?
CSc1nc(O)c(C(c2ccc(F)cc2)c2c(O)nc(SC)[nH]c2=O)c(=O)[nH]1	-3%	-17%	.	?	?
CC(C)(C)C1CCc2onc(C(=O)Nc3sc4c(c3C#N)CCCC4)c2C1 (stereo unspecified)	.	?	-22%	.	?
Cc1cc(C)cc(NC(=O)CSc2nc(-c3cccc(Cl)c3)nc3c2Cc2c(CO)cnc(C)c2O3)c1	.	3%	-4%	.	-4%
CNC(=O)CSc1ncnc2c1cnn2-c1ccccc1	-5%	-18%	-3%	-1%	-13%
O=C1NC(=O)/C(=C\c2ccc(N3CCOCC3)o2)N1	33%	-11%	-9%	11%	25µM*
Cc1cccc(/N=C2/NC(=O)C(Cc3ccccc3)S2)n1 (stereo unspecified)	2%	-9%	27%	30µM*	?
O=C(Cn1nnc2ccccc2c1=O)N[C@@H](Cc1c[nH]c2ccccc12)C(=O)O	-12%	-17%	-6%	-1%	1%

High-throughput results deposited in PubChem by National Center for Advancing Translational Sciences (NCATS).
